Screens: PubChem BioAssay, The Scripps Research Institute Molecular Screening Center
ssDAF12 agonist = S. stercoralis DAF-12 nuclear receptor activators, primary screen, cell-based, luminescence, HEK293, GRIP1 co-expression, lit1-tk-luc; Nuclear hormone receptor DAF-12 (Strongyloides stercoralis); AID 652126, 2013; 1% of 370,000 active; HEK293 ssDAF-12/GRIP1 lit1-tk-luc reporter; % of 3 µM dafachronic acid response; activation, % at 6.8 µM;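 active = activation above the mean over all tested compounds plus 3 SD, cut at about 0.9% in these data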
hgDAF12 agonist = H. glycines DAF-12 receptor agonists, primary screen, cell-based, luminescence, HEK293, GAL4 fusion, UAS-luciferase; 1.8% of 370,000 active; Nuclear hormone receptor DAF-12 (Heterodera glycines), GAL4 fusion; HEK293 GAL4-hgDAF12 UAS-luciferase reporter, agonist luminescence; normalized to butyrate control; activation, % at 6.8 µM; AID 687014, 2013;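 active = activation above a cutoff set at the mean of all screened compounds plus 3 SD, cut at about 10% in these data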
hcDAF-12 act = H. contortus DAF-12 nuclear receptor activators, primary screen, cell-based, luminescence, HEK293, lit1-tk-luc reporter | HEK293 hcDAF-12 lit1-tk-luc reporter; 0% DMSO, 100% Δ7-dafachronic acid | activation, % at 6.8 µM | 1.4% of 370,000 active;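 active = activation above the mean of all tested compounds plus 3 SD, cut at about 5.5% in these data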
SMARCA2 act = SMARCA2 (BRM) function activators, primary screen, cell-based, luminescence, high throughput. MG213 cells, MMTV-luciferase reporter, dexamethasone, overnight. activation, % at 9.1 µM. 1% of 370,000 active. AID 652017, 2013; in the data active = activation above about 7.8%
DAX1 inh-1 = DAX1 (NR0B1) inhibitors on StAR promoter, primary screen, cell-based, luminescence, SF-1 (NR5A1), full-length DAX-1; HEK293T StAR-luciferase reporter, SF-1/DAX-1 repression relief; inhibition, % at 6.8 µM; 1.1% of 370,000 active; AID 652010, 2013;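 active = inhibition above the mean over all tested compounds plus 3 SD, cut at about 3.6% in these data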;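 note: higher inhibition means more luminescence from relief of DAX-1 repression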
DAX1 inh-2 = DAX1 (NR0B1) inhibitors, primary screen, cell-based, HEK293, Gal4-DAX1, luciferase luminescence. Nuclear receptor subfamily 0 group B member 1 (Homo sapiens), P51843. HEK293 Gal4-DAX1 luciferase reporter. inhibition, % at 6.75 µM. AID 504766, 2011. 0.99% of 340,000 active;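 active = inhibition above the mean over all tested compounds plus 3 SD, cut at about 4.2% in these data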;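 note: inhibition shows as a rise in luminescence from relieved DAX1 repression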
Target sequence (P51843 207-470 limits assumed): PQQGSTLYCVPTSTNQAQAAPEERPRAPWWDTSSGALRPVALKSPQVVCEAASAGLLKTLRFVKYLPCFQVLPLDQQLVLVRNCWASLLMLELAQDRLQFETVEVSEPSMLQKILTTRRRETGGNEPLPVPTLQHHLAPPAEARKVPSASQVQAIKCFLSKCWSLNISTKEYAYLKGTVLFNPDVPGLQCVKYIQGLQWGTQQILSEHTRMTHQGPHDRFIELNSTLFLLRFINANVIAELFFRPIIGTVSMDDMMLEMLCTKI
A number is an active result; i = inactive; nt = no result given. Only some compounds are listed: those with a hit (about 4.8% of all), similar ones and a draw of the others.

SMILES	ssDAF12 agonist	hgDAF12 agonist	hcDAF-12 act	SMARCA2 act	DAX1 inh-1	DAX1 inh-2
CC1(C)CC(NC(=O)c2cccc([N+](=O)[O-])c2)CC(C)(C)N1	i	i	i	i	i	i
Cc1ncc(C(=O)O)c(C(=O)O)c1N	i	i	i	i	i	i
Cc1ccc(C2=NOC(=O)/C2=C\c2ccc(C)o2)cc1	i	i	i	i	i	5.8
CC(Sc1nnc(COc2ccccc2)n1Cc1ccccc1)C(=O)O (stereo not drawn)	0.9	i	i	i	i	i
CCCCC(=O)Nc1cnc(NC(=O)c2cccs2)cc1C	i	12	i	i	i	i
O=C(Nn1cnnc1)c1ccc(Cl)c(Cl)c1	i	i	i	i	i	6.2
CC(=Nc1ccc(O)cc1)c1sc2ccccc2c1O	i	12	i	i	i	i
COc1ccccc1CNC(=O)CSc1nnc2ccc(-c3cccnc3)nn12	i	i	i	i	i	4.4
CCNc1nc(-c2cc(C)n(Cc3ccco3)c2C)cs1	i	i	i	i	i	5.0
CCCOc1cccc(C(=O)Nc2ccc(Br)cc2F)c1	i	11	i	13	i	i
NCCCn1c(C(=O)c2cc(Cl)c(N)c(Cl)c2)c2ccc(C(F)(F)F)cc2[n+]1[O-]	i	i	6.5	i	i	i
CC(=O)Nc1nc2c(F)cccc2s1	i	i	i	i	i	i
O=C1CCC(/C=C/c2ccccc2)=NN1	i	i	i	i	i	i
COCCCNC(=O)C[C@H]1C[C@@]2(C(=O)OC)C(=C[C@H](C3CCCC3)O[C@@H]2C)N(CCc2ccc(OC)c(OC)c2)C1=O	i	i	i	i	i	nt
COc1ccc([N+](=O)[O-])c(O)c1C(C)=O	i	i	i	i	i	i
N=C1CCCC1C(=S)SCCC(N)=O (stereo not drawn)	i	i	i	i	i	i
Cc1ccc(NC(=O)CN(C)C(=O)c2ccccc2Cc2ccccc2)cc1	i	i	i	i	i	i
CC1(C(=O)NS(=O)(=O)C2CC2)CCCN(C(=O)c2cccc(OC(F)(F)F)c2)C1 (stereo not drawn)	i	i	i	i	i	nt
Nc1cc(N)nc(SCc2ccccc2)n1	i	i	i	i	i	i
O=C(NCc1cccnc1)c1ccc2c(c1)N(Cc1ccccc1)CCS2	i	i	i	i	i	6.0
COc1ccc(NC(=O)C(NC(=O)Cc2cccs2)c2ccc(C)cc2)cc1 (stereo not drawn)	i	i	i	i	i	4.7
C/C=C(\C)C(=O)O[C@@H]([C@H](O)c1cc2ccc(=O)oc2cc1OC)C(C)(C)O	i	i	i	i	i	i
CCC(=O)N1N=C(c2ccc(NS(C)(=O)=O)cc2)CC1c1ccc(N(C)C)cc1 (stereo not drawn)	i	13	i	i	i	i
CNc1ncn(-c2c(C)cccc2C)c(=O)n1	i	i	i	i	i	nt
CCC(=O)[C@@]1(C)[C@H](C)C[C@H]2[C@@H]3CCC4=CC(=O)C=C[C@]4(C)[C@H]3[C@@H](O)C[C@@]21C	i	i	i	i	i	i
SMILES	ssDAF12 agonist	hgDAF12 agonist	hcDAF-12 act	SMARCA2 act	DAX1 inh-1	DAX1 inh-2
O=C(Nc1ccc(Br)c(Cl)c1)c1ccco1	i	11	i	i	i	i
CC(OC(=O)C1=Cc2ccccc2OC1)C(=O)NC1CCCC1 (stereo not drawn)	i	i	i	i	i	i
O=C(NC1CCCCC1)C(c1ccnc2ccccc12)n1c(=O)c(-c2ccccc2)nc2ccccc21 (stereo not drawn)	i	i	i	i	i	nt
COC(=O)c1c(NC(=O)COc2ccc(Cl)cc2)sc2c1CC(C)(C)NC2(C)C	i	i	i	i	i	i
O=C(Nc1ccccc1)Nc1ncc([N+](=O)[O-])s1	i	i	i	i	3.7	i
COc1cccc(C(=O)Oc2ccccc2/C=C\C(=O)c2cc3ccccc3o2)c1	1.6	i	6.5	i	i	i
COc1ccccc1NC(=O)Nc1nc(CC(=O)NCc2cccnc2)cs1	i	i	i	i	i	4.8
O=C(c1ccccc1)c1nn(-c2ccc(Cl)cc2)cc1C(=O)c1cc2ccccc2oc1=O	1.1	i	i	i	i	i
Cc1ccc(-n2c(SCC(=O)N/N=C/C=C\c3ccccc3[N+](=O)[O-])nnc2-c2ccccc2)cc1	i	i	i	i	i	nt
CC1(C(=O)NS(=O)(=O)c2ccccc2Cl)CCN1C(=O)C/C=C/c1ccccc1 (stereo not drawn)	i	11.6	i	i	i	nt
CC(C(=O)c1ccccc1)[n+]1cccc(C(N)=O)c1 (stereo not drawn)	i	i	i	i	i	i
CCCCC(=O)Nc1cc(C)c(NC(=O)c2cccs2)cn1	i	i	i	i	i	i
O=C1N/C(=C/c2ccc(Br)cc2)C(O)=C1C=NCc1ccccc1	i	i	5.6	i	i	i
Oc1ccc(N=Nc2ccccc2)o1	4.4	i	i	i	i	i
CCc1ccc(OCC(=O)N2CCc3ccccc32)cc1	i	11.9	i	i	i	i
CCN(CC)S(=O)(=O)c1ccc(N2CCCCC2)c(NC(=O)/C(C#N)=C/c2ccc(OC)cc2)c1	i	i	6.3	i	i	i
CCC(C)[C@H](NC(=O)N1CC(=O)Nc2ccccc21)C(=O)N[C@@H](Cc1c[nH]c2ccccc12)C(=O)O (stereo partly drawn)	i	i	5.9	i	i	i
CC(C)(C)n1cnc2cc(NC(=O)c3ccccc3)ccc21	i	11	i	i	i	5.5
CC(=O)Nc1ccc(NC(=O)COC(=O)CCNS(=O)(=O)c2c(Cl)cccc2Cl)cc1	i	i	i	i	i	i
CC(C)Cn1cc(-c2cccc3nccn23)cn1	i	i	i	i	i	nt
CC(C)N(Cc1ccccc1)C(=O)CN1C(=O)NC2(CCCC2)C1=O	i	i	i	i	4.1	i
Cc1ccc(SCC(=O)N2CCN(c3ccccn3)CC2)cc1	i	i	i	i	i	i
O=C(CSC1=NCCS1)Nc1nc2c(s1)CCCC2	i	i	i	7.9	i	i
Cc1ccc(-c2[nH]ncc2C(=O)c2ccc(Br)cc2)c(O)c1	i	i	i	i	i	i
CCNC(=O)C1CCCN(Cc2ccc(OCc3ccccc3)cc2)CC1 (stereo not drawn)	i	i	i	i	i	nt
S=c1nc(-c2ccc(Cl)cc2)[nH][nH]1	i	i	i	i	i	i
Cc1ccc(S(=O)(=O)N2CCN(c3cnn(-c4ccccc4)c(=O)c3Cl)CC2)cc1	i	i	i	i	i	4.7
